Test results taken from PubChem BioAssay (NCI).
About 83,000 compounds went through this panel and 20% of them were active in at least one assay; those are over-represented in the sample as a whole.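 The test compound was applied at a single concentration to cells in 96-well plates for 48 hours, and percent growth was recorded.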 A number with no mark means an inactive call. Active and inactive are the calls of the source. Rule for the calls: active = growth percent below 10; inactive = the rest.

Tests used:
Assay in all cases: NCI-60 one-dose screen, 48 h (100 = growth as untreated, 0 = no growth, -100 = all killed)
Conditions in all cases: 10 µM unless noted
HCT-15 colon = tested on: HCT-15 colon
HT29 colon = tested on: HT29 colon
SNB-75 CNS = tested on: SNB-75 CNS
SNB-19 CNS = tested on: SNB-19 CNS
U251 CNS = tested on: U251 CNS
PC-3 prostate = tested on: PC-3 prostate
SK-MEL-5 melanoma = tested on: SK-MEL-5 melanoma
UACC-62 melanoma = tested on: UACC-62 melanoma
SK-MEL-28 melanoma = tested on: SK-MEL-28 melanoma
SK-MEL-2 melanoma = tested on: SK-MEL-2 melanoma
SN12C renal = tested on: SN12C renal
UO-31 renal = tested on: UO-31 renal
TK-10 renal = tested on: TK-10 renal
ACHN renal = tested on: ACHN renal
CAKI-1 renal = tested on: CAKI-1 renal
A498 renal = tested on: A498 renal
CCRF-CEM leukemia = tested on: CCRF-CEM leukemia
MOLT-4 leukemia = tested on: MOLT-4 leukemia
LOX IMVI melanoma = tested on: LOX IMVI melanoma
EKVX NSCLC = tested on: EKVX NSCLC

Row | Compound | growth (HCT-15 colon) | growth (HT29 colon) | growth (SNB-75 CNS) | growth (SNB-19 CNS) | growth (U251 CNS) | growth (PC-3 prostate) | growth (SK-MEL-5 melanoma) | growth (UACC-62 melanoma) | growth (SK-MEL-28 melanoma) | growth (SK-MEL-2 melanoma) | growth (SN12C renal) | growth (UO-31 renal) [%] | growth (TK-10 renal) [%] | growth (ACHN renal) [%] | growth (CAKI-1 renal) [%] | growth (A498 renal) | growth (CCRF-CEM leukemia) | growth (MOLT-4 leukemia) | growth (LOX IMVI melanoma) | growth (EKVX NSCLC) [%]
1 | Cc1ccn2c(-c3csc(Nc4cccc(O)c4)n3)c(C)nc2c1 | 17.1% | 61.7% | -2.73% (active) | 49.2% | 28.6% | 26.6% | -42.9% (active) | 21.5% | 37.7% | 24.2% | 20.8% | 40.4 | 57.2 | 26 | 80.6 | 64.7% | 23.7% | -7.6% (active) | – | –
2 | Cn1cc(-c2nc(-c3c[nH]c4ccccc34)cs2)c2cccnc21 | 30% | 7.8% (active) | -6.18% (active) | 51.6% | 26.6% | 32.5% | 21.6% | 51.4% | 52.4% | – | 52.7% | 43.8 | 44 | 56.8 | 29.7 | -0.249% (active) | 7.02% (active) | 19.9% | 39.4% | –
3 | CC(=O)N1CC(Nc2ccc(OC(F)(F)F)cc2)=CC1=O | 30.8% | 7.79% (active) | 9.15% (active) | 42.3% | 28.6% | 30.6% | 21.2% | 39.1% | 56.5% | – | 56.7% | 65.7 | 51.9 | 53.4 | 30 | – | 11% | 27.1% | 43.7% | –
4 | NCc1cn2cc(Cl)sc2n1 | 98.6% | 105% | 92.6% | 112% | 93.2% | 92.3% | 103% | 110% | 104% | 102% | – | 88.8 | 92.1 | 102 | 102 | 90.8% | 103% | 110% | – | –
5 | O=S(=O)(NCCCNc1cc(-c2cn(-c3ccccc3)nc2-c2cccc(O)c2)ccn1)c1ccccc1 | 9.91% (active) | 14.8% | 51% | 77.5% | 41.3% | 21.5% | 15.4% | 50.1% | – | 74.6% | 68.7% | 37.8 | 62.5 | – | 43.3 | 50.6% | 38.5% | 37.1% | 17% | 37.8
6 | Oc1ccc2c(=S)cc(-c3ccc(Br)cc3)oc2c1O | 8.03% (active) | 63.9% | 71.4% | 6.8% (active) | -7.83% (active) | -2.05% (active) | – | 8.09% (active) | 51.4% | 63.8% | -4.08% (active) | 17.4 | 103 | 13.9 | – | 53.9% | 5.37% (active) | 7.88% (active) | 1.22% (active) | 87.9
7 | COC(=O)[C@@H]1CC[C@]2(C)[C@H](CC[C@@H]3O[C@@]32C)[C@@]1(C)CC(=O)c1ccoc1 | 103% | 93.2% | 114% | 91.1% | 91.8% | 86% | – | 89.5% | 104% | 78.2% | 92.7% | 97 | 84 | 105 | 106 | 88.6% | 102% | 94.8% | 98.6% | 105
8 | CCN(CC)CCC(=O)Nc1ccc(Cn2nnc3c2C(=O)c2nnn(Cc4ccc(NC(=O)CCN(CC)CC)cc4)c2C3=O)cc1 | 95.3% | -51% (active) | -92.8% (active) | -83.4% (active) | -85.1% (active) | -1.02% (active) | -96.8% (active) | -79.6% (active) | -60.9% (active) | – | -50.1% (active) | 99.9 | 122 | 87.6 | 85.9 | 14.6% | -13% (active) | -28.9% (active) | -12.6% (active) | –
9 | COc1cc(C2CC(=O)c3c(C)nn(-c4nc5ccccc5[nH]4)c3C2)cc(OC)c1OC (configuration not stated) | 87% | 74.2% | -24.8% (active) | 71.8% | 30% | 72.2% | 87.1% | 90.8% | 86.5% | 91.2% | 75.9% | 91.1 | 45.3 | 59.1 | 101 | 56.5% | 104% | 102% | – | –
10 | CC(C)[C@H]1COC(=O)N1[C@@H]1C(=O)N([C@@H](CCC(=O)N2CCN(C3CCCC3)CC2)C(=O)N[C@@H]2CCCc3ccccc32)[C@@H]1/C=C/c1cccc(Br)c1 | 20.9% | -15.3% (active) | 50% | 44.7% | 27.5% | 29.7% | – | 47.3% | 32.2% | -7.94% (active) | 38% | 31 | 30.9 | 48.9 | 62.5 | 0.642% (active) | 32.8% | 17.9% | -32% (active) | 48.2
11 | Cc1nn(-c2nc3ccccc3[nH]2)c2c1C(c1ccc3c(c1)OCO3)CC(=O)N2 (configuration not stated) | 47.6% | 34.7% | 39.8% | 49% | 30.5% | 21.6% | 12.4% | 27.3% | 82.3% | 52.9% | 41.9% | 22.7 | 69.4 | 31 | 65.7 | -8.66% (active) | 12.1% | -48.5% (active) | – | –
12 | Cc1cc(OCc2ccc(C(F)(F)F)cc2)c2c(c1)C(=O)C=C(NCCN1CCCC1)C2=O | 31.2% | 9.81% (active) | 76.4% | 79.8% | 22.3% | 66% | -35.7% (active) | 86.8% | -84.1% (active) | – | 79.4% | 53.8 | 82.7 | 72.5 | 53.1 | 67.8% | 13% | 16.4% | -52.9% (active) | –
13 | COc1c(C2CC(=O)Nc3c2cnn3Cc2ccco2)cc2c(c1OC)OCO2 (configuration not stated) | 18.5% | 11.2% | 8.9% (active) | 50.6% | 20.4% | 24.6% | 3.98% (active) | 35.4% | 40.7% | 46.3% | 32.5% | 59.4 | 73.9 | 40.2 | 36.9 | -2.53% (active) | 10.1% | 1.51% (active) | – | –
14 | COc1ccc(C(=O)c2sc3nc(-c4ccccc4OC)ccc3c2N)cc1OC | 58.5% | 56.2% | 73.2% | 78.2% | 63.2% | 30.9% | 8.53% (active) | 67.8% | 88.8% | 89.5% | – | 53.4 | 79.7 | 66.9 | 62.4 | 47.7% | 26.5% | -45% (active) | – | –
15 | O=C(O)c1c([N+](=O)[O-])cnc2ccccc12 | 109% | 107% | 88.4% | 91% | 106% | 104% | – | 99.4% | 125% | 102% | 97.2% | 64.9 | 102 | 111 | 98 | 118% | 127% | 105% | 97.6% | 58.2
16 | C=C1CCC2C3(C)COC(c4ccc(OC)cc4Br)OC3CCC2(C)C1/C=C/C1=CCOC1=O (configuration not stated) | 65.7% | 75.6% | 82.3% | 97.4% | 74.7% | 47.7% | – | 61.9% | 80.2% | 81.2% | 79.8% | 54.2 | 83.9 | 81.1 | 74.3 | 72.2% | – | 55.7% | 71.1% | 44.2
17 | COc1c2ccccc2c(OC)c2[nH]c(=O)ccc12 | 22.1% | 46.6% | -21.3% (active) | 12.2% | 28.4% | 67% | – | -6.37% (active) | 25.4% | 64.2% | 40.5% | 59.9 | 110 | 65.1 | 81 | 48.3% | -58.7% (active) | 69.4% | 12.1% | 27.8
